Test [1] concerns Human papillomavirus type 1a protein E7 (residues 44-93). Description: small molecules binding HPV E7 44-93 – biochemical, small-molecule microarray, residues 44-93, 635 nm fluorescence, primary screen (AID 1108).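 Note: E7 fragment applied at 1 µg/mL in TBST for 1 h at 4 C; score combines spot fluorescence with its signal to noise ratio.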 Conditions: fluorescence 635 nm, higher = more signal.
A short description of test [2]: hepatitis C replication reporter changes, two-sided – Huh7 cells, luciferase reporter, HCV replication inhibitor project, primary screen (AID 1109).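 Note: huh7 hepatoma cells harbouring a luciferase neomycin HCV replicon reporter; luciferase luminescence as measure of HCV replicon replication; test concentration not given here.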 The conditions noted are these: Huh7 HCV replicon luciferase reporter, 48 h; higher = more signal. (A reporter such as luciferase makes a cellular process visible.)
Test [3] concerns the target Left-right determination factor 2 (Homo sapiens) (UniProt O00292). Description: small molecules binding LEFTY2 protein – biochemical, small-molecule microarray, 635 nm fluorescence scan, primary screen (AID 1110). The conditions noted are these: higher = more signal.
For test [4], the target named is Calmodulin-1 (Homo sapiens) (UniProt P0DP23). Description: small molecules binding calmodulin-1 with EGTA – biochemical, small-molecule microarray, Cy5-labelled CALM1, profiling panel (AID 1111).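 Note: labelled calmodulin applied in Tris saline Tween buffer holding calcium plus EGTA and DTT.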 Conditions: Cy5-CALM1 binding fluorescence, higher = more signal.
Test [5] has the same target. The test is described as follows: small molecules binding Ca-loaded calmodulin-1 – biochemical, small-molecule microarray, Cy5-labelled CALM1, plus calcium, artefact control for SMM control-protein annotation, profiling panel (AID 1112).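 Note: score merges spot fluorescence with signal to noise from triplicate slides.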 Conditions: Cy5-CALM1 binding fluorescence, higher = more signal.
Test [6] in a line: probe aWnt5a binding to arrayed compounds – biochemical, biotinylated probe, 635/667 nm fluorescence, primary screen (AID 1113).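 Note: score merges 667 nm fluorescence intensity with signal-to-noise per printed feature.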 Conditions: small-molecule microarray, higher = more signal.
Test [7] can be described thus: probe aShh binding to arrayed compounds – biochemical, biotinylated probe, 635/667 nm fluorescence, primary screen (AID 1114).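 Note: probe is biotin-labelled aShh protein from a stem cell growth factor screen; measures binding of labelled protein to compounds printed on the slide; score merges feature fluorescence at 667 nm with signal-to-noise.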 The conditions noted are these: small-molecule microarray, higher = more signal.
Test [8] can be described thus: probe aNog binding to arrayed compounds – biochemical, biotinylated probe, 635/667 nm fluorescence, primary screen (AID 1115).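 Note: probe is biotinylated aNog protein used at 0.15 µg/mL for 1 h at 4 C; z-score combines 667 nm fluorescence of each spot with its signal to noise.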 The conditions noted are these: small-molecule microarray, higher = more signal.
The target of test [9] is Torsin-1A-interacting protein 1 (Homo sapiens) (UniProt Q5JTV8). Description: compound microarray binding of lysate hLAP1 – cell lysate, small-molecule microarray, COS7 lysate, 635/667 nm fluorescence, primary screen (AID 1116). Conditions: 635 nm fluorescence, higher = more signal.
Torsin-1A-interacting protein 1 (Homo sapiens), sequence (Q5JTV8 whole entry, looked up): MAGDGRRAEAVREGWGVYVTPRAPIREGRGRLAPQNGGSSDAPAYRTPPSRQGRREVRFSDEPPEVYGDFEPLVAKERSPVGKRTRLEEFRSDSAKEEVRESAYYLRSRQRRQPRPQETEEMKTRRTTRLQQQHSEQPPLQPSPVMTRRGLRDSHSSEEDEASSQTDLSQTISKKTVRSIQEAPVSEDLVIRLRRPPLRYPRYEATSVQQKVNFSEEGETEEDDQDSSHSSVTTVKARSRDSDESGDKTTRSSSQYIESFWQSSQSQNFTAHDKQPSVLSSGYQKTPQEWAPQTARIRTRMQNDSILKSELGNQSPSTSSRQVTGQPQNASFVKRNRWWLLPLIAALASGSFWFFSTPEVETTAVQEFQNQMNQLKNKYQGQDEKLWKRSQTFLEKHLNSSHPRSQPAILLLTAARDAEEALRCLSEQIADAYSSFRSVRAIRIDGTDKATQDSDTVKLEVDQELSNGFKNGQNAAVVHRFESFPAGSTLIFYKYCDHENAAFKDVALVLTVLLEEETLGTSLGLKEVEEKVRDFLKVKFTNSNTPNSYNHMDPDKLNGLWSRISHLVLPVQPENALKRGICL
The target in test [10] is Alpha-bungarotoxin (Bungarus multicinctus) (UniProt P60615). Description: compounds binding labelled alpha-BTX control protein – biochemical, small-molecule microarray, Alexa647 label, 635/667 nm fluorescence, artefact control for SMM control protein annotation, profiling panel (AID 1117). Conditions: alpha-BTX-A647 binding fluorescence, higher = more signal.
Alpha-bungarotoxin (Bungarus multicinctus), sequence (P60615 whole entry, looked up): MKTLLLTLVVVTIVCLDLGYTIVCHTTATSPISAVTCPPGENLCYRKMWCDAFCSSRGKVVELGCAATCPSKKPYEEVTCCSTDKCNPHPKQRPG
A further test deals with Albumin (Bos taurus) (UniProt P02769). Description: compounds binding labelled BSA control protein – biochemical, small-molecule microarray, Alexa647 label, 635/667 nm fluorescence, artefact control for SMM control protein annotation, profiling panel (AID 1118).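 Note: score merges 667 nm emission intensity and signal-to-noise per printed compound spot.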 The conditions noted are these: BSA-A647 binding, fluorescence 635 nm, higher = more signal.
Albumin (Bos taurus), sequence (P02769 whole entry, looked up): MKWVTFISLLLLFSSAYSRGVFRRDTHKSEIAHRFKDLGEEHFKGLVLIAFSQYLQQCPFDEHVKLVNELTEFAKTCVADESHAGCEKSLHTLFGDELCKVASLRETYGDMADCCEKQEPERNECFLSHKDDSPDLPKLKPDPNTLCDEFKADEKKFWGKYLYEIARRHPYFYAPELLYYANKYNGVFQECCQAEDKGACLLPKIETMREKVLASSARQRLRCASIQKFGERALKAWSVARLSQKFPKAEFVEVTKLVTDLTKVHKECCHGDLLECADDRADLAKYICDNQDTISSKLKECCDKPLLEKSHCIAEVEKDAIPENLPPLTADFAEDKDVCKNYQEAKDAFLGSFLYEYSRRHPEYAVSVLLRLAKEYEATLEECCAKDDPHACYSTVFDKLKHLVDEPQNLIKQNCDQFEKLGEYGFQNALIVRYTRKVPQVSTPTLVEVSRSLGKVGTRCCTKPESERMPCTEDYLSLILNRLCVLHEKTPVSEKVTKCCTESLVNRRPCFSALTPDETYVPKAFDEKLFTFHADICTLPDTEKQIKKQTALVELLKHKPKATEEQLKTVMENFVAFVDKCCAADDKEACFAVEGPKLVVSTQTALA
Test [11] can be described thus: probe aXIP binding to arrayed compounds – biochemical, NeuroSMM set, 635/667 nm fluorescence, primary screen (AID 1119).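 Note: probe is the protein aXip251-270 applied at 1 µg/mL to compound-printed slides; binding of probe to printed compounds measured as 667 nm fluorescence plus signal to noise.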 Conditions: small-molecule microarray, higher = more signal, called active from +8 up or from −8 down.
Test [12] is described as follows: probe aNOTCH3 binding on compound microarray – biochemical, small-molecule microarray, 635/667 nm fluorescence, primary screen (AID 1120).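 Note: probe is a biotin-tagged antibody raised against NOTCH3 rather than NOTCH3 protein; score merges spot fluorescence near 667 nm with spot signal to noise.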 The conditions noted are these: higher = more signal.
A short description of test [13]: probe aNOTCH2 binding on compound microarray – biochemical, small-molecule microarray, 635/667 nm fluorescence, primary screen (AID 1121).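 Note: score merges feature fluorescence read at 667 nm with its signal to noise.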 Conditions: higher = more signal.
Test [14] deals with Carbonic anhydrase 2 (Homo sapiens) (UniProt P00918). The test is described as follows: compounds binding carbonic anhydrase 2 – biochemical, small-molecule microarray, Alexa647-labelled CAII, profiling panel (AID 1122). The conditions noted are these: CAII-A647 binding fluorescence, higher = more signal.
The nature of test [15]: COS7 lysate on small-molecule microarray, probe aHis, 635 nm (AID 1123).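 Note: z-score combines 667nm fluorescence intensity with signal-to-noise per printed compound spot.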 Conditions: COS7 cell lysate, fluorescence, higher = more signal.
A short description of test [16]: probe aLAP1 signal on lysate-treated microarray – cell lysate, small-molecule microarray, COS7 lysate, primary screen (AID 1124).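 Note: lysate comes from COS7 cells expressing LAP1 and is applied at 0.3 µg/mL; score merges spot fluorescence near 667 nm with signal-to-noise over triplicate slides.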 The conditions noted are these: probe aLAP1, fluorescence, higher = more signal.
The subject of a further test is Sam68 (KHDRBS1). Description: compounds binding KHDRBS1 protein – biochemical, small-molecule microarray, 635 nm fluorescence, primary screen (AID 1125).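 Note: score merges 667 nm channel intensity with signal to noise over triplicate slides.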 Conditions: higher = more signal.
In test [17] the test system is Chordin-like protein 2 (CHRDL2). Description: compounds binding chordin-like 2 – biochemical, small-molecule microarray, 635 nm fluorescence, primary screen (AID 1126).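 Note: printed compound slides probed with Chrdl2 protein at 4 µg/mL for 1 h at 4 C; score merges 667 nm emission intensity with signal to noise over three replicate slides.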 Conditions: fluorescence 635 nm, higher = more signal.
The target of test [18] is Concanavalin-A (Canavalia ensiformis) (UniProt P02866). The test is described as follows: compounds binding concanavalin A lectin – biochemical, small-molecule microarray, Alexa647 label, 635 nm, artefact control for SMM control protein annotation, primary screen (AID 1127).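 Note: z combines 667 nm emission intensity with signal-to-noise across three replicate slides.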 The conditions noted are these: ConA-A647 binding fluorescence, higher = more signal.
Concanavalin-A (Canavalia ensiformis), sequence (P02866 whole entry, looked up): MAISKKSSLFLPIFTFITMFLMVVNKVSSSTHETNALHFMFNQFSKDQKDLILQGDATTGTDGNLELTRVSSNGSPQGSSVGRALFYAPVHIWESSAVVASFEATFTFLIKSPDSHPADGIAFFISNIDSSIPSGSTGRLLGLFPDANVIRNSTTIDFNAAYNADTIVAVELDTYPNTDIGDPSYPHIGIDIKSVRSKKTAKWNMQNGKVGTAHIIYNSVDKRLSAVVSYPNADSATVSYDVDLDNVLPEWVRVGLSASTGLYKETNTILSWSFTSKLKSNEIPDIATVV

We go through six compounds from PubChem BioAssay.

Activity calls are given as the source filed them.

Left-right determination factor 2 (Homo sapiens), sequence (O00292 whole entry, looked up): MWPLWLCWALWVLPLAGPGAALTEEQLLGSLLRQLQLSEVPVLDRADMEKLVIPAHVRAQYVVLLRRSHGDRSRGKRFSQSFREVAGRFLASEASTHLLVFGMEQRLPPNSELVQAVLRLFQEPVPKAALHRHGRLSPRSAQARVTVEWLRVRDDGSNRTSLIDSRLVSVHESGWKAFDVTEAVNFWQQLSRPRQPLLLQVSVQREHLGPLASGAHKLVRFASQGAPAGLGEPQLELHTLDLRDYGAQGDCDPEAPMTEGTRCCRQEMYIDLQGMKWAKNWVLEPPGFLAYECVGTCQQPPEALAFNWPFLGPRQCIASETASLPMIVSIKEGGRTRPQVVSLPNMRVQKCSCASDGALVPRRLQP

With `CC(C)NC(=O)[C@@]1(Cc2ccccc2I)c2ccccc2C(=O)N(Cc2ccccc2C(F)(F)F)[C@H]1c1ccc(CO)cc1`, the composite z-score in [1] was -0.358; in test [3] it was -0.0083; in [4] it was 0.503; in test [5], 0.377; in test [6] it was -0.096; in test [7], -0.012. Besides, the composite z-score stood at 0.647 in test [8]; 0.506 in test [9]; 0.565 in [10]; 0.263 in the test with Albumin (Bos taurus); 0.059 in test [12]; 0.0509 in test [13]. In addition, the composite z-score came to 0.71 in [14]; 1.47 in test [15]; 0.896 in test [16]; 0.63 in the test with Sam68 (KHDRBS1); 0.107 in [17]; 0.548 in test [18]. Also, the z-score in [2] was -1.47. Also, the composite Z-score in test [11] is 0.0307 (inactive).
Regarding `O=C1O[C@H](c2ccccc2)[C@H](c2ccccc2)N2[C@H]1[C@@H](C(=O)N1CCN(c3ncccn3)CC1)[C@]1(C(=O)Nc3ccc(C#CCCO)cc31)[C@H]2c1ccc(OCCO)cc1`, the composite z-score in [1] was 1.41; in [3] it was 1.35; in test [4] it was 1.23; in test [5], -0.188; in [6], 0.0614; in test [7], 0.0141. Further, the composite z-score in test [8] was 0.242; in [9] it was 1.53; in test [10] it was 0.554; in the test with Albumin (Bos taurus), 0.612; in test [12], 0.255; in test [13], -0.0633. For the same compound, the composite z-score in test [14] is 0.296; in test [15], 1.96; in test [16] it was 0.924; in the test on Sam68 (KHDRBS1), 1.3; in test [17], 0.944; in test [18], 1.11. The z-score in [2] was -1.35. For the same compound, the composite Z-score in test [11] was 1.38 (inactive).
Turning to `O=C(CS)NCCCCCNC(=O)[C@@H]1C[C@@H]2C(=O)N3CCC[C@H]3C(=O)N2[C@@H]1c1ccc(O)cc1`, the composite z-score in test [1] is 0.922; in test [3], 0.0978; in test [4] it was 0.195; in [5], 0.194; in [6], -0.0758; in test [7], 0.499. For the same compound, the composite z-score in [8] was -0.152; in [9], 0.375; in test [10], 0.542; with Albumin (Bos taurus), -0.683; in test [12] it was -0.0587; in test [13], -0.151. The composite z-score in test [14] was 0.636; in test [15], 1.86; in [16] it was 0.363; in the test with Sam68 (KHDRBS1), 0.928; in test [17] it was -0.0012; in test [18], 1.15. In [2], this compound had a z-score of 0.0311. Also, the composite Z-score in test [11] is 0.647 (inactive).
As to `O=C1C2C=CC(C(O)c3ccc(Br)cc3)N(Nc3ccccc3)C2C(=O)N1c1ccccc1` (stereo not given), the composite z-score in [1] is 0.699; in test [3] it was -0.853; in [4] it was 0.863; in test [5], 0.29; in test [6], 0.0151; in [7], 0.389. The composite z-score in test [8] amounted to 1.26; in [9] it was 0.661; in [10], 1.2; with Albumin (Bos taurus) it was 0.875; in test [12], 0.328; in test [13], 0.166. For the same compound, the composite z-score in [14] came out at 0.652; in test [15] it was 1.76; in test [16] it was 0.189; with Sam68 (KHDRBS1), 0.668; in test [17] it was 0.527; in test [18] it was 0.722. The compound further showed a z-score in test [2] of 0.393. Moreover, the composite Z-score in [11] is -0.0127 (inactive).
On to `C=C(C(=O)CC[C@H](OC(=O)c1cccnc1)c1ccc(OCCO)cc1)C(C)C`, for which the composite z-score in test [1] was 1.33; in [3], 0.242; in test [4], 0.098; in test [5] it was -1.01; in test [6], -0.0704; in test [7], -0.142. Also, the composite z-score in test [8] was -0.196; in test [9], 1.68; in test [10] it was 1.11; in the test with Albumin (Bos taurus), 0.335; in test [12], 0.0571; in [13], -0.105. The composite z-score in test [14] worked out at 0.695; in test [15], 0.706; in [16], 0.296; with Sam68 (KHDRBS1), 1.13; in test [17], 0.274; in [18], 1.12. The same compound yielded a z-score in test [2] of -3.29. Moreover, in test [11], the composite Z-score was -0.496 (inactive).
As for `COC(=O)[C@@]1(Cc2ccccc2)[C@H]2c3cc(C(=O)N(C)C)n(Cc4ccc(O)c(OC)c4)c3C[C@H]2CN1C(=O)c1ccccc1`, the composite z-score was 1.45 in [1]; -0.276 in test [3]; 1.46 in test [4]; 1.17 in test [5]; 0.75 in test [6]; 0.16 in [7]. The composite z-score was -0.322 in test [8]; 0.141 in test [9]; 0.245 in test [10]; 0.955 with Albumin (Bos taurus); 0.808 in test [12]; -0.246 in test [13]. Also, the composite z-score in test [14] was 0.759; in [15], 2.17; in [16], 0.091; with Sam68 (KHDRBS1) it was 0.507; in test [17] it was -0.629; in test [18] it was 1.1. The z-score in test [2] is -2.56. Further, the composite Z-score in test [11] was 0.403 (inactive).
